# This is a sample that favours compounds with a hit; in the whole collection about 21% have one here.
# Pf growth 48h: inhibits P. falciparum growth in the first generation, 48 h; P. falciparum luciferase growth in erythrocytes, 48 h; Potency, µM (top dose mostly 28.7 µM), inactives show at the top dose activity change, negative = inhibition, actives largely listed as inhibitors; 310,000 tested, 5.9% active; AID 504832; also: potency is read from the fitted curve at half-maximal effect; % is scaled to controls: 0 for no effect and ±100 for the full control effect
#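 Erythrocytes infected with P. falciparum carrying an integrated firefly luciferase reporter (2% hematocrit, 0.1% parasitemia final) were exposed to compounds in RPMI 1640 with 0.5% Albumax at 37 C, 5% CO2. Growth inhibition was scored as reduced luminescence.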
# CHX counter: counter-screen for Shiga toxin inhibitors: cycloheximide protein synthesis inhibition. 300,000 tested, 12% active. cell reporter, cycloheximide protein synthesis inhibition counterscreen. AID 2314. max response, %; in the data active = max response mostly above about 13%, no sharp cut-off; inactive = mostly below about 14%; also: read at 38.3 µM for the half of the compounds with a filed dose; 0% is about no effect
# Sm TGR block: inhibitors of Schistosoma mansoni thioredoxin glutathione reductase | Potency, µM (series often up to 114 µM), without a hit: at the highest dose activity change, negative = inhibition, most hits filed as inhibitors | purified TGR, DTNB reduction, TNB absorbance 405 nm | Q962Y6 | AID 485364 | 360,000 tested, 3% active; also: potency is read from the fitted curve at half-maximal effect; % is scaled to controls: 0 for no effect and ±100 for the full control effect; nearly all actives have a fitted effect of over 60% in size
#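 TGR 20 nM + NADPH 100 uM (dispensed conc.), cpd preinc 15 min RT; start with NADPH (500 uM addition) then DTNB (15 mM addition). Kinetic TNB absorbance, 405 nm filter. Four-parameter Hill fit across titration.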
# Pf growth 96h: P. falciparum growth inhibition at 96 hours; P. falciparum luciferase reporter growth, 96 h; Potency, µM (series often up to 28.7 µM), without a hit: top-dose activity change, negative = inhibition, hits mostly inhibitors; 320,000 tested, 6.9% active; AID 504834; also: potency is read from the fitted curve at half-maximal effect; % is scaled to controls: 0 for no effect and ±100 for the full control effect
#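 Luminescence readout: decreased luciferase signal marks inhibited growth of reporter-expressing P. falciparum in infected red cells (2% hematocrit, 0.05% parasitemia final), exposed to compound two generations (96 h, 37 C, 5% CO2).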
# NS1 inh: blocks influenza NS1 protein function. Potency, µM (top dose mostly 46.1 µM), for inactives: top-dose activity, positive = more growth. 270,000 tested, 0.4% active; calls by dose curve; also: potency is read from the fitted curve at half-maximal effect; actives are rising curves; nearly all actives have a fitted effect of over 50% in size
#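 Compounds were scored for reversing the slow growth caused by influenza A NS1 in S. cerevisiae, measured by optical density at 600 nm. Assay medium contained 2% galactose at pH 6.0; NS1-free yeast of the same strain were the positive control.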
# Shiga toxin inh: Shiga toxin inhibition; Vero cells, Shiga toxin protein synthesis inhibition reporter; inhibition, % at 38.7 µM; 290,000 tested, 9.2% active; in the data active = inhibition mostly above about 28%, no sharp cut-off; inactive = mostly below about 43%; also: 0% is about no effect
# * marks the source's active call; other numbers are inactive results; ? = inconclusive; . = not tested or not shown; + = active, no number. Unless noted, calls follow the shape of the dose curve; as a rule, active = well fitted curve in the direction sought with a large enough effect; inconclusive = small, poorly fitted or top-dose-only effect, or another doubt; inactive = no such curve, though single readings can be large; an effect the other way counts as inactive or inconclusive.
SMILES,Pf growth 48h,CHX counter,Sm TGR block,Pf growth 96h,NS1 inh,Shiga toxin inh
Cc1cc(Cl)ccc1NC(=S)NCC(C)C,-19%,1,-12%,19%,6%,11
CN1CCN(C(=O)C2CCCN(c3ncnc4c3nc3n4CCCCC3)C2)CC1 (configuration not stated),?,-3,-7%,1%,-12%,-3
COc1ccccc1C1(CC(=O)Nc2nccs2)CCOC(C(C)C)C1 (configuration not stated),?,1,17%,13µM*,2%,12
Cc1c(NC(=O)c2cc3c(s2)-c2ccccc2OC3)cccc1[N+](=O)[O-],-12%,16*,8%,0%,-11%,11
COc1cccc(N2C(=O)/C(=C/c3ccc(C)o3)C(=O)NC2=S)c1,12%,1,1.8µM*,?,5%,12
COc1cc2cc(/C=C/C(=O)c3ccco3)c(Cl)nc2cc1OC,-7%,16,?,.,-4%,68*
O=[N+]([O-])c1cc(Cl)cc(C2=NCCN2)c1,.,1,3%,?,-11%,-12
CCN(CC)CCNC(=O)c1ccc2c(=O)n3nc(Nc4cccc(Cl)c4C)sc3nc2c1,.,.,-7%,.,.,.
O=C(Nc1cccc(NC(=O)c2cccs2)c1)c1cccnc1,3%,3,3%,-19%,.,9
c1ccc(OCC2CCNCC2)nc1,1%,-1,8%,?,-4%,-7
Cc1ccc(-c2cc(C(=O)N3CCN(c4ccc(F)cc4)CC3)c3ccccc3n2)o1,-2%,29*,45µM*,?,-63%,45
CCc1nc2c(sc3nc4c(cc32)COC(C)(C)C4)c(=O)n1Cc1ccccc1,?,-4,10%,?,10%,-2
CN(C)c1ccc(NC(=O)CN2CCc3ccccc3C2)cc1,66%,36*,-7%,74%,5%,92*
CC1CCCC(NC(=S)Nc2ccc(SC(F)F)cc2)C1C (configuration not stated),?,25*,1%,.,-3%,36
NC(=O)C1CCN(CC(O)COc2ccc(-c3ccccc3)cc2)CC1 (configuration not stated),?,2,0%,?,12%,-11
CC(C)CNC(=O)/C=C/c1cccs1,62%,19*,3%,?,-1%,24
CC(=O)c1ccc(NC(=S)NCc2ccco2)cc1,10%,36*,.,-16%,1%,58*
Cc1c(C(=O)Nc2ccccc2)csc1-c1ccccc1,-1%,36*,0%,?,-7%,40*
COc1ccc([C@@H](C)NC(=O)CCc2nnc(-c3cc(C)on3)o2)cc1,19%,2,-1%,2.9µM*,0%,-7
CCCCn1c(N)c(N(CC(C)C)C(=O)Cc2ccc3c(c2)OCCO3)c(=O)[nH]c1=O,?,.,-11%,-26%,.,.
O=C(COc1ccccc1N1C(=O)C2C3C=CC(C3)C2C1=O)c1ccccc1 (configuration not stated),4%,1,9%,27%,-4%,-9
O=C(N/N=C/c1cccc2ccccc12)c1ccncc1,39%,14,8%,?,-18%,15
O=C(c1ccc2c3c(cccc13)CC2)C1CCCN(Cc2ccccn2)C1 (configuration not stated),2.3µM*,-2,-35%,-6%,-3%,-16
CC(C(=O)Nc1cccnc1)n1cc([N+](=O)[O-])cn1 (configuration not stated),?,-2,2%,-27%,.,-4
Cc1csc(-c2cnn(-c3ccccc3)c2NC(=O)c2cccc(C(F)(F)F)c2)n1,.,-4,-4%,10µM*,13%,-3
SMILES,Pf growth 48h,CHX counter,Sm TGR block,Pf growth 96h,NS1 inh,Shiga toxin inh
Cc1ccc(NC(=O)C2CCCN(S(=O)(=O)c3ccc4c(c3)oc(=O)n4C)C2)cc1Cl (configuration not stated),.,.,2%,.,.,.
O=C(NNc1nc2cc3c(cc2s1)OCO3)c1cccc(F)c1,58%,61*,-25%,?,20%,+
CC(=O)Nc1nc(C)c(-c2nc3ccc([N+](=O)[O-])cc3[nH]2)s1,14%,17*,-4%,-29%,-3%,37
Cn1c(=O)[nH]c(=O)c2c1nc(N1CCCCC1)n2CCCSc1nc2ccccc2s1,?,8,-4%,4.1µM*,-36%,5
CCOc1ccc(N2C(=O)c3ccccc3C2O)cc1 (configuration not stated),.,45,-9%,?,-17%,64*
CN1CCc2c(sc3nc(SCC(=O)N4CCOCC4)n(-c4ccc(Cl)cc4)c(=O)c23)C1,?,-3,-13%,-19%,10%,-4
CCC(=O)Nc1ccccc1-c1nc2ccccc2n(C(C)C(=O)Nc2cccc(Cl)c2C)c1=O (configuration not stated),.,.,4%,.,.,.
COc1ccc(S(=O)(=O)NCCc2cn3ccsc3n2)cc1,.,.,-10%,.,.,.
CCOCCCNC(=O)C(NC(=O)CNC(C)=O)c1ccc(C)cc1 (configuration not stated),7%,4,-9%,9.3µM*,3%,105
COc1ccc(OC)c(C=Nc2ccccc2-c2nc3ccccc3[nH]2)c1,?,27*,0%,?,-22%,45*
Cc1ccc(SCCN2CCN(CCc3ccccc3)CCC2=O)cc1,42%,13,-2%,40%,?,7
Oc1ccc(N2CCN(c3ncnc4sc(-c5ccccc5)cc34)CC2)cc1,?,6,-26%,15µM*,.,16
Nn1c(=O)[nH]c2c([nH]c3ccccc32)c1=O,10%,1,5%,?,.,-3
COc1ccc(C(=O)Nc2nnc(S(=O)(=O)N3CCN(c4ccc(C)cc4)CC3)s2)cc1,.,.,-4%,.,.,.
CCOC(=O)CN1C(=N)N(c2nc(NC(C)C)nc(NC(C)C)n2)CC1=O,-1%,-2,-4%,-11%,5%,-2
O=C(Nc1ccc(Oc2ncnc3cc(Cl)ccc23)nc1)c1cccs1,5%,0,-8%,16%,1%,-10
COc1ccc(-n2nc3cc(C)c(NC(C)=O)cc3n2)cc1,94%,32*,.,1%,0%,140*
Cc1cccc(/C=N/NC(=O)c2cc(Br)ccc2OCc2ccccc2)n1,?,-6,20%,-5%,-15%,20

# Screens deposited in PubChem BioAssay by National Center for Advancing Translational Sciences (NCATS).
